Data reported in PubChem BioAssay (EPA / NIEHS).
The source made the active and inactive calls. How the source made its calls: active means hit-call score of the fitted dose curve at least 0.9, where 1 is the maximum; inactive means score below 0.9.

Tests used:
[1] = read-out: Cytochrome P450 (CYP1A1), CYP1A1 (gene 1543); experiment: LTEA_HepaRG_CYP1A1: Life Technologies and Expression Analysis (LTEA) Assay for Cytochrome P450 (CYP1A1) using HepaRG (AID 2283454); conditions: mRNA level, 48 h; actives raise or lower the signal
Summary of the method: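 Differentiated human HepaRG cells, after 48 h plating, exposed in duplicate for 48 h in serum-free induction medium to 8 half-log concentrations up to 100 uM in 0.5% DMSO. CYP1A1 mRNA by qRT-PCR, normalized to ACTB/GAPDH/POLR2A; bidirectional fit versus DMSO.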

[2] = read-out: CFLAR gene, CFLAR (gene 8837); experiment: LTEA_HepaRG_CFLAR: Life Technologies and Expression Analysis (LTEA) Assay for CFLAR gene using HepaRG (AID 2283455); conditions: mRNA level, 48 h; actives raise or lower the signal
Summary of the method: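 HepaRG cells were plated for 48 h, switched to serum-free induction medium, then exposed in duplicate for 48 h to 8 concentrations (top 100 uM, half-log steps, 0.5% DMSO). CFLAR mRNA was measured by qRT-PCR, normalized to ACTB, GAPDH and POLR2A.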

[3] = read-out: Forkhead box O1 (FOXO1), FOXO1 (gene 2308); experiment: LTEA_HepaRG_FOXO1: Life Technologies and Expression Analysis (LTEA) Assay for Forkhead box O1 (FOXO1) using HepaRG (AID 2283456); conditions: mRNA level, 48 h; actives raise or lower the signal
Summary of the method: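 Differentiated human HepaRG cells in serum-free induction medium were exposed in duplicate for 48 h to eight half-log concentrations (top 100 uM, 0.5% DMSO). FOXO1 mRNA was measured by TaqMan qRT-PCR, normalised to ACTB, GAPDH and POLR2A, and fitted bidirectionally against DMSO.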

[4] = read-out: growth arrest and DNA damage 45 (GADD45A), GADD45A (gene 1647); experiment: LTEA_HepaRG_GADD45A: Life Technologies and Expression Analysis (LTEA) Assay for growth arrest and DNA damage 45 (GADD45A) using HepaRG (AID 2283458); conditions: mRNA level, 48 h; actives raise or lower the signal
Summary of the method: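 Human HepaRG liver cells are treated in duplicate for 48 h with chemicals in 0.5% DMSO, highest concentration 100 uM. Expression is read by qRT-PCR and analyzed in both directions against vehicle.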

[5] = read-out: Forkhead box O3 (FOXO3), FOXO3 (gene 2309); experiment: LTEA_HepaRG_FOXO3: Life Technologies and Expression Analysis (LTEA) Assay for Forkhead box O3 (FOXO3) using HepaRG (AID 2283459); conditions: mRNA level, 48 h; actives raise or lower the signal
Summary of the method: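 Differentiated human HepaRG cells in serum-free induction medium were exposed in duplicate for 48 h to eight half-log concentrations up to 100 uM in 0.5% DMSO. FOXO3 mRNA was quantified by qRT-PCR, normalized to ACTB, GAPDH and POLR2A, with bidirectional fitting versus DMSO.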

[6] = read-out: ABC Transporter (ABCB1), ABCB1 (gene 5243); experiment: LTEA_HepaRG_ABCB1: Life Technologies and Expression Analysis (LTEA) Assay for ABC Transporter (ABCB1) using HepaRG (AID 2283460); conditions: mRNA level, 48 h; actives raise or lower the signal
Summary of the method: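 Differentiated human HepaRG cells, plated 48 h then switched to serum-free induction medium, were exposed in duplicate to eight half-log concentrations up to 100 uM in 0.5% DMSO for 48 h. ABCB1 mRNA was measured by TaqMan qRT-PCR, normalized to ACTB/GAPDH/POLR2A.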

[7] = read-out: growth arrest and DNA damage 45 (GADD45B), GADD45B (gene 4616); experiment: LTEA_HepaRG_GADD45B: Life Technologies and Expression Analysis (LTEA) Assay for growth arrest and DNA damage 45 (GADD45B) using HepaRG (AID 2283461); conditions: mRNA level, 48 h; actives raise or lower the signal
Summary of the method: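 Differentiated human HepaRG cells in serum-free induction medium exposed 48 h in duplicate to eight concentrations, top 100 uM, half-log steps, 0.5% DMSO. GADD45B mRNA by TaqMan qRT-PCR, normalized to ACTB, GAPDH, POLR2A; bidirectional fit versus DMSO.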

[8] = read-out: ABC Transporter (ABCC3), ABCC3 (gene 8714); experiment: LTEA_HepaRG_ABCC3: Life Technologies and Expression Analysis (LTEA) Assay for ABC Transporter (ABCC3) using HepaRG (AID 2283462); conditions: mRNA level, 48 h; actives raise or lower the signal
Summary of the method: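 Differentiated human HepaRG cells exposed 48 h in serum-free induction medium, 0.5% DMSO vehicle, 8-point half-log series to 100 uM in duplicate. ABCC3 mRNA by qRT-PCR, normalised to ACTB, GAPDH, POLR2A; bidirectional fit vs DMSO.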

[9] = read-out: ABC Transporter (ABCB11), ABCB11 (gene 8647); experiment: LTEA_HepaRG_ABCB11: Life Technologies and Expression Analysis (LTEA) Assay for ABC Transporter (ABCB11) using HepaRG (AID 2283463); conditions: mRNA level, 48 h; actives raise or lower the signal
Summary of the method: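 Differentiated human HepaRG cells were exposed for 48 h in serum-free induction medium to eight half-log concentrations up to 100 uM in 0.5% DMSO. ABCB11 mRNA was quantified by qRT-PCR, normalized to ACTB, GAPDH and POLR2A, and fitted bidirectionally versus DMSO.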

[10] = read-out: ABC Transporter (ABCC2), ABCC2 (gene 1244); experiment: LTEA_HepaRG_ABCC2: Life Technologies and Expression Analysis (LTEA) Assay for ABC Transporter (ABCC2) using HepaRG (AID 2283464); conditions: mRNA level, 48 h; actives raise or lower the signal
Summary of the method: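 Differentiated HepaRG cells in serum-free induction medium exposed 48 h to eight half-log concentrations up to 100 uM, 0.5% DMSO, in duplicate. ABCC2 mRNA measured by qRT-PCR (TaqMan, Fluidigm), normalized to ACTB, GAPDH and POLR2A. Fitted in both directions against DMSO.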

[11] = read-out: Broad substrate specificity ATP-binding cassette transporter ABCG2 (Homo sapiens) (UniProt Q9UNQ0); experiment: LTEA_HepaRG_ABCG2: Life Technologies and Expression Analysis (LTEA) Assay for ABC Transporter (ABCG2) using HepaRG (AID 2283465); conditions: mRNA level, 48 h; actives raise or lower the signal
Summary of the method: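 Differentiated HepaRG cells in serum-free induction medium were exposed for 48 h, in duplicate, to eight half-log concentrations up to 100 uM in 0.5% DMSO. ABCG2 mRNA was measured by TaqMan qRT-PCR, normalized to ACTB, GAPDH and POLR2A, and fitted bidirectionally versus DMSO.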

[12] = read-out: ATP-citrate lyase (ACLY), ACLY (gene 47); experiment: LTEA_HepaRG_ACLY: Life Technologies and Expression Analysis (LTEA) Assay for ATP-citrate lyase (ACLY) using HepaRG (AID 2283466); conditions: mRNA level, 48 h; actives raise or lower the signal
Summary of the method: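 Differentiated human HepaRG cells in serum-free induction medium exposed 48 h, in duplicate, to eight half-log concentrations from 100 uM top in 0.5% DMSO; ACLY mRNA measured by qRT-PCR, normalized to ACTB, GAPDH, POLR2A, fitted bidirectionally versus DMSO.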

[13] = read-out: Peroxisomal acyl-coenzyme A oxidase 1 (ACOX1) gene, ACOX1 (gene 51); experiment: LTEA_HepaRG_ACOX1: Life Technologies and Expression Analysis (LTEA) Assay for Peroxisomal acyl-coenzyme A oxidase 1 (ACOX1) gene using HepaRG (AID 2283467); conditions: mRNA level, 48 h; actives raise or lower the signal
Summary of the method: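 Differentiated human HepaRG cells were exposed in duplicate for 48 h in serum-free induction medium to eight half-log concentrations up to 100 uM in 0.5% DMSO. ACOX1 mRNA was then quantified by TaqMan qRT-PCR, normalized to ACTB, GAPDH and POLR2A.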

[14] = read-out: Alkaline Phosphatase, Placental (ALPP) gene, ALPP (gene 250); experiment: LTEA_HepaRG_ALPP: Life Technologies and Expression Analysis (LTEA) Assay for Alkaline Phosphatase, Placental (ALPP) gene using HepaRG (AID 2283468); conditions: mRNA level, 48 h; actives raise or lower the signal
Summary of the method: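 HepaRG cells plated 48 h, then exposed in duplicate for 48 h in serum-free induction medium to 8-point half-log series from 100 uM in 0.5% DMSO. ALPP mRNA by TaqMan qRT-PCR, normalized to ACTB/GAPDH/POLR2A; bidirectional fit versus DMSO.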

[15] = read-out: Bcl-2 (BAD) gene, BAD (gene 572); experiment: LTEA_HepaRG_BAD: Life Technologies and Expression Analysis (LTEA) Assay for Bcl-2 (BAD) gene using HepaRG (AID 2283469); conditions: mRNA level, 48 h; actives raise or lower the signal
Summary of the method: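 Differentiated human HepaRG cells in serum-free induction medium were exposed in duplicate for 48 h to eight concentrations (top 100 uM, half-log steps, 0.5% DMSO). BAD mRNA was quantified by qRT-PCR normalised to ACTB, GAPDH and POLR2A, with bidirectional fitting versus DMSO.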

[16] = read-out: Bcl-2 (BAX) gene, BAX (gene 581); experiment: LTEA_HepaRG_BAX: Life Technologies and Expression Analysis (LTEA) Assay for Bcl-2 (BAX) gene using HepaRG (AID 2283470); conditions: mRNA level, 48 h; actives raise or lower the signal
Summary of the method: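 Concentration-response endpoint fitted in both directions relative to 0.5% DMSO vehicle. Human HepaRG cultures receive test chemicals for 48 h at up to 100 uM; BAX mRNA is quantified by qRT-PCR against housekeeping genes.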

[17] = read-out: adenosine kinase (ADK) gene, ADK (gene 132); experiment: LTEA_HepaRG_ADK: Life Technologies and Expression Analysis (LTEA) Assay for adenosine kinase (ADK) gene using HepaRG (AID 2283471); conditions: mRNA level, 48 h; actives raise or lower the signal
Summary of the method: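 HepaRG (human liver), 48 h chemical exposure, 8-pt half-log series, top 100 uM, 0.5% DMSO vehicle. Readout: ADK mRNA by qRT-PCR vs housekeeping genes; bidirectional curve fit relative to DMSO baseline.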

[18] = read-out: Alpha-fetoprotein (AFP) gene, AFP (gene 174); experiment: LTEA_HepaRG_AFP: Life Technologies and Expression Analysis (LTEA) Assay for Alpha-fetoprotein (AFP) gene using HepaRG (AID 2283472); conditions: mRNA level, 48 h; actives raise or lower the signal
Summary of the method: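 After a 48 h plating period, cells are moved to serum-free induction medium and dosed in duplicate (100 uM maximum, half-log dilutions, 0.5% DMSO) for another 48 h. Total RNA goes to TaqMan qRT-PCR; AFP signal is housekeeping-normalized.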

BCL2L11 (gene 10018) = experiment: LTEA_HepaRG_BCL2L11: Life Technologies and Expression Analysis (LTEA) Assay for Bcl-2 (BCL2L11) gene using HepaRG (AID 2283473); conditions: mRNA level, 48 h; actives raise or lower the signal
Summary of the method: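 Differentiated human HepaRG cells were exposed 48 h in serum-free induction medium to eight half-log concentrations up to 100 uM in 0.5% DMSO, in duplicate. BCL2L11 mRNA was quantified by TaqMan qRT-PCR, normalized to ACTB, GAPDH and POLR2A; induction or repression fitted versus DMSO.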

[19] = CEETOX_H295R_TESTO: CeeTox H295R High-throughput Steroidogenesis Assay for Testosterone (TESTO) (AID 2283457); conditions: actives raise or lower the signal
Summary of the method: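 H295R adrenal cells, passage ≤10, exposed to chemicals for 48 h. Testosterone in medium measured by MTBE extraction and HPLC-MS/MS against a 7-point standard curve. Bidirectional fit versus DMSO; MTT viability checked in the same wells.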

Measured: AC50

Chain of Broad substrate specificity ATP-binding cassette transporter ABCG2 (Homo sapiens) (Q9UNQ0 whole entry, looked up): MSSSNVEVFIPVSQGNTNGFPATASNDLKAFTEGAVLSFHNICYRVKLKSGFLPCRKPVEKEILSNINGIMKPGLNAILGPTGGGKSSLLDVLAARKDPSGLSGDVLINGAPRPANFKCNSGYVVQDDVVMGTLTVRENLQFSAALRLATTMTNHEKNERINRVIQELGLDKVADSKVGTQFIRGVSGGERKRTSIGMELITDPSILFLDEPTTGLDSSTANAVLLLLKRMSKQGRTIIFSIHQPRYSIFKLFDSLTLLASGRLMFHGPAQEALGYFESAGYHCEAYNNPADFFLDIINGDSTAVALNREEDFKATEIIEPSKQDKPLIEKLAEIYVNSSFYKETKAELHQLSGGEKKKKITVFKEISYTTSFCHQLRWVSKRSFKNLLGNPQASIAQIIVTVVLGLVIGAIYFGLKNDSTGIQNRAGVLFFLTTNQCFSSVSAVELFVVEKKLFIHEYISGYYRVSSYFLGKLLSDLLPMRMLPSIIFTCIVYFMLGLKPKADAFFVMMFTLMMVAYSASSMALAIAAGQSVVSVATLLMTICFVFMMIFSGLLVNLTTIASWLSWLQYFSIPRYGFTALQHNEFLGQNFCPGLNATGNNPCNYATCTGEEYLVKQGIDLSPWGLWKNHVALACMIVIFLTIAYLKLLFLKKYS

C1CNCCN1
active: [1] 73.1 µM
not listed: [19]
inactive: all other assays above

Cc1ccc([N+](=O)[O-])cc1N
active: [1] 25 µM
not listed: [19]
inactive: all other assays above

CCOC(=O)C1=NN(c2ccc(Cl)cc2Cl)C(C)(C(=O)OCC)C1 (stereo not given)
inactive: [19]

COc1ccc(C(=O)c2ccccc2)c(O)c1
inactive: [19]

Nc1ccc(C(=O)O)cc1
active: [1] 77 µM
not listed: [19]
inactive: all other assays above

C=CC(=O)OCCCCCCOC(=O)C=C
inactive: [19]
